Assay outcomes as filed in PubChem.
IMPase cell inh: membrane-permeable compound that blocks inositol monophosphatase; P97697; CHO-M1 cells, IP1 accumulation, HTRF TR-FRET ratio; inhibition (IP1 accumulation), % at 46.1 µM; AID 901; 120,000 tested, under 10 active; active = well fitted curve in the direction sought with a large enough effect in the signal ratio, not every such curve was filed as active; inconclusive = small, poorly fitted or top-dose-only effect, or a change in a side signal; inactive = no such curve, though single readings can be large or run the other way; the % refers to the signal ratio;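 note: cells stimulated with carbachol in lithium chloride buffer; plate controls were DMSO basal wells for no effect and reference inhibitor wells for full effect; higher means more IMPase inhibition seen as more IP1 and lower FRET ratio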
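Measured: the HTRF emission ratio (665/620 nm) plus the 620 nm donor channel, each fitted to the Hill equation to give AC50. Cells were CHO-M1 given compounds up to 46 uM and a 30 min carbachol stimulation at 37C.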
12-hLO inh: blocks human 12-lipoxygenase activity. purified 12-hLO, xylenol orange hydroperoxide absorbance. Potency, µM (titrated, usually from 57.1 µM), inactives show at the highest dose activity change, negative = inhibition, most hits filed as inhibitors. hit rate 0.12% among 150,000; note: potency is the fitted concentration of half-maximal effect; nearly all actives have a fitted effect of over 55% in size
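150 nM 12hLO, 25 mM Hepes pH 7.0 + 0.01% Triton X-100; cpd preinc 15 min RT; 40 uM arachidonic acid, 30 min RT; Fe-XO 30 min; A573/A405 ratio as read-out.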
HPGD block: HPGD (human) dehydrogenase inhibition; purified HPGD, NADH fluorescence kinetic, PGE2 substrate; Potency, µM, for the others: top-dose activity change, negative = inhibition, most hits filed as inhibitors; hit rate 4.3% among 150,000; AID 894; active = well fitted inhibition curve with a large enough effect, not every such curve was filed as active; inconclusive = small, poorly fitted or top-dose-only effect, or another doubt; inactive = no such curve, though single readings can be large or run the other way; note: potency is the fitted concentration of half-maximal effect
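NADH formation kinetics: reaction with 30 uM PGE2 and 1 mM NAD+ (final), 20 nM enzyme, Tris-HCl pH 8 with Tween 20, after 15 min compound preincubation at room temperature. Fluorescence change, last versus first of five reads.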
NPSR antagonist: blocks cAMP signaling of the human neuropeptide S receptor. hit rate 1% among 220,000. CHO-NPSR cells, cAMP TR-FRET, antagonist mode. Potency, µM (series often up to 38.3 µM), for inactives: at the top dose activity change, negative = inhibition, hits mostly inhibitors. Q6W5P4; note: potency is the fitted concentration of half-maximal effect; nearly all actives have a fitted effect of over 50% in size
Target sequence (Q6W5P4 whole entry, looked up): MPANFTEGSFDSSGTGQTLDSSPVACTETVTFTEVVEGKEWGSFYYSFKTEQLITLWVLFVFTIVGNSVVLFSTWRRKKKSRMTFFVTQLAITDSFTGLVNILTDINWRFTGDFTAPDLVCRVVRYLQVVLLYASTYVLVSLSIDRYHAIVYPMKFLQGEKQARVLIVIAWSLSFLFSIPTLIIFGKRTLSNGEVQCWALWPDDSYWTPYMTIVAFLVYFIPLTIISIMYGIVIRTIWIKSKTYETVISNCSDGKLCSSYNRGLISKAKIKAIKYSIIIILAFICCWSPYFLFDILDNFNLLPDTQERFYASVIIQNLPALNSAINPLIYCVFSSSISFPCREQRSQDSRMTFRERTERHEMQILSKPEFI
IMPase Li cell: membrane-permeable IMPase blocker, potentiated with lithium; CHO-M1 cells, IP1 TR-FRET (IP-One), carbachol + lithium; Potency, µM (titrated, usually from 59.4 µM), for inactives: at the top dose activity, negative = IMPase inhibition, usual class: inhibitors; hit rate 0.35% among 210,000; AID 1457;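 note: IP1 builds up when IMPase is blocked and the TR-FRET signal falls; potency is the fitted concentration of half-maximal effect; plate controls were basal vehicle for no effect and high inhibitor control for full effect; nearly all actives have a fitted effect of over 50% in size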
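Readout is a homogeneous TR-FRET IP1 immunoassay (Ex 320, Em 665 and 620), where raised cytosolic IP1 lowers signal. Cells were CHO-M1 treated 30 min at 37C with test compounds plus a little lithium; AC50 values came from Hill-equation fitting.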
ALDH1A1 inh: blocks purified human ALDH1A1 activity | P00352 | AID 1030 | Purified ALDH1A1, NADH fluorescence, propionaldehyde substrate | Potency, µM (series often up to 75.3 µM), for the others: at the top dose activity, negative = inhibition, actives largely listed as inhibitors | hit rate 7.3% among 220,000; active = well fitted inhibition curve with a large enough effect, not every such curve was filed as active; inconclusive = small, poorly fitted or top-dose-only effect, or another doubt; inactive = no such curve, though single readings can be large or run the other way;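 note: potency is the fitted concentration of half-maximal effect; plate controls were no enzyme wells and a reference inhibitor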
Active calls of the source: *; [ ] = another dose, or the depositor's remark. Rows were chosen to be rich in hits. Some 8.9% of all compounds tested hit in one or more screens of this group. Unless noted, calls come from the whole dose curve; as a rule, active = well fitted curve in the direction sought with a large enough effect; inconclusive = small, poorly fitted or top-dose-only effect, or another doubt; inactive = no such curve, though single readings can be large; an effect the other way counts as inactive or inconclusive. Unless noted, % is set by controls: 0 for no effect and ±100 for the full control effect.

Nc1nc(NCc2ccco2)nc(N2CCCCC2)c1[N+](=O)[O-] was read as 12-hLO inh -5%, HPGD block -5%, NPSR antagonist 16%, IMPase Li cell 3% and ALDH1A1 inh 4µM*.
Screening COc1ccc(CN(C)C2CCCCC2)cc1 returned IMPase cell inh 1, 12-hLO inh -5%, HPGD block -11%, NPSR antagonist -8%[46.1 µM], IMPase Li cell 29%[38.3 µM] and ALDH1A1 inh 0%.
CC1=CC(C/C(C)=C/COc2ccc3ccc(=O)oc3c2)OC1=O (stereo not drawn) was read as NPSR antagonist -12%.
For Cc1c(-c2cccs2)[n+](=O)c2c(n1[O-])CCC2 the results were IMPase cell inh -8, 12-hLO inh -3%, HPGD block -3%, NPSR antagonist -1%[46.1 µM], IMPase Li cell -3%[38.3 µM] and ALDH1A1 inh -5%.
`CC(C)(C)C(=O)Oc1cc(N)n(S(=O)(=O)c2ccc(F)cc2)n1` gave IMPase cell inh -4, 12-hLO inh -3%, HPGD block -10%, NPSR antagonist 8%[46.1 µM], IMPase Li cell -7%[38.3 µM] and ALDH1A1 inh 7%.
O=C(CCCC(=O)n1cnc2ccccc21)n1cnc2ccccc21 was read as IMPase cell inh -4, 12-hLO inh 2%, HPGD block 0%, NPSR antagonist -18%[46.1 µM], IMPase Li cell -2%[38.3 µM] and ALDH1A1 inh 5%.
For COc1cc(OC)c(NC(=S)Nc2cccc(C(C)=O)c2)cc1Cl the results were IMPase cell inh -3, 12-hLO inh -23%, HPGD block -12%, NPSR antagonist -13%[46.1 µM], IMPase Li cell -13%[38.3 µM] and ALDH1A1 inh -4%.
For CSc1ccn(CCC(=O)O)c(=O)n1 the results were IMPase cell inh 2, 12-hLO inh 0%, HPGD block 0%, NPSR antagonist -6%[46.1 µM], IMPase Li cell 7%[38.3 µM] and ALDH1A1 inh -2%.
`CCOC(=O)N1CCC(NC(=O)c2ccc(N3CCC4(CC3)OCCO4)c([N+](=O)[O-])c2)CC1` gave NPSR antagonist 5%, IMPase Li cell 1% and ALDH1A1 inh -5%.
`COC(=O)c1cc(NC(=O)c2ccc(OC)cc2)c(=O)oc1C` gave NPSR antagonist 2%, IMPase Li cell 9% and ALDH1A1 inh 2%.
Screening CN1[C@H](Cc2ccccc2)C=C[C@]1(C)C(=O)NCC1CC1 returned 12-hLO inh -4%, HPGD block -19%, IMPase Li cell -1% and ALDH1A1 inh 28µM*.
For O=C(c1cccc(-c2ccc(O)cc2)c1)N1CCOCC1 the results were IMPase cell inh -4, 12-hLO inh 3%, HPGD block 16µM*, NPSR antagonist -12%[46.1 µM], IMPase Li cell 8%[38.3 µM] and ALDH1A1 inh -5%.
For COc1ccc(Cc2nnc(N/N=C/c3ccc(O)cc3O)[nH]c2=O)cc1OC the results were 12-hLO inh -21%, HPGD block 32µM*, NPSR antagonist 10%, IMPase Li cell 30% and ALDH1A1 inh -7%.
For CCCCOc1ccc(C(=O)N2CC(C)OC(C)C2)cc1 (stereo not drawn) the results were IMPase cell inh 10, 12-hLO inh 0%, HPGD block inconclusive, NPSR antagonist -14%[46.1 µM], IMPase Li cell 24%[38.3 µM] and ALDH1A1 inh 0.079µM*.
`CCC(C)(C)n1nnnc1C(c1ccc2ncccc2c1)N1CCN(Cc2ccc3c(c2)OCO3)CC1` (stereo not drawn) gave IMPase cell inh 5, 12-hLO inh -3%, HPGD block -1%, NPSR antagonist 7.9µM*, IMPase Li cell 14%[38.3 µM] and ALDH1A1 inh 9%.
`CCc1nnc(NC(=O)C2CCCCN2S(=O)(=O)c2ccccc2)s1` (stereo not drawn) gave NPSR antagonist 3%, IMPase Li cell 18% and ALDH1A1 inh 2%.
`Cc1ccc(NC(=O)CC(NCCN2CCOCC2)C(=O)O)cc1Cl` (stereo not drawn) gave IMPase cell inh 1, 12-hLO inh 2%, HPGD block -1%, NPSR antagonist -2%[46.1 µM], IMPase Li cell -4%[38.3 µM] and ALDH1A1 inh -7%.
